Data taken from PubChem BioAssay (EPA / NIEHS).
Activity calls are given as the source filed them. The calls were made as follows: active = hit-call score of the fitted dose curve at least 0.9, where 1 is the maximum; inactive = score below 0.9.

Legend:
[1] = read-out: Human Leukocyte Antigen - DR isotype (HLADR), HLA-DRA (gene 3122); test: BSK_BE3C_HLADR: BioMAP Diversity Plus: BE3C Assay for Human Leukocyte Antigen - DR isotype (HLADR) Biomarker Activity (AID 2283032); conditions: primary human bronchial epithelial cells; actives raise or lower the signal
How it was run: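 Human primary bronchial epithelial cells (BE3C system) exposed to compound for 24 hours; cell-surface HLA-DR measured by ELISA, fitted bidirectionally relative to DMSO. Total protein by SRB in parallel cultures tracked cytotoxicity.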

[2] = read-out: Vascular cell adhesion molecule 1 (VCAM1), VCAM1 (gene 7412); test: BSK_4H_VCAM1: BioMAP Diversity Plus: 4H Assay for Vascular cell adhesion molecule 1 (VCAM1) Biomarker Activity (AID 2283033); conditions: primary human endothelial cells (HUVEC); actives raise or lower the signal
How it was run: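 Primary human umbilical vein endothelial cells, 4H stimulation system, treated for 24 h; cell-surface VCAM-1 quantified by ELISA. Bidirectional fitting against DMSO; cytotoxicity tracked by SRB total-protein staining in parallel cultures.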

[3] = read-out: Interferon-gamma inducible Protein 10 (IP10), CXCL10 (gene 3627); test: BSK_BE3C_IP10: BioMAP Diversity Plus: BE3C Assay for Interferon-gamma inducible Protein 10 (IP10) Biomarker Activity (AID 2283034); conditions: primary human bronchial epithelial cells; actives raise or lower the signal
How it was run: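 Primary human bronchial epithelial cells, with IP-10 measured by ELISA 24 hours after chemical dosing. Bidirectional fit against DMSO; cytotoxicity checked by SRB total protein staining in parallel cultures.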

[4] = read-out: Monokine induced gamma interferon (MIG), CXCL9 (gene 4283); test: BSK_BE3C_MIG: BioMAP Diversity Plus: BE3C Assay for Monokine induced gamma interferon (MIG) Biomarker Activity (AID 2283035); conditions: primary human bronchial epithelial cells; actives raise or lower the signal
How it was run: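 Primary human bronchial epithelial cells treated for 24 h; MIG levels measured by ELISA, fitted bidirectionally versus DMSO. Parallel SRB total-protein staining assessed cytotoxicity.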

[5] = read-out: Transforming growth factor beta 1 (TGFb1), TGFB1 (gene 7040); test: BSK_BE3C_TGFb1: BioMAP Diversity Plus: BE3C Assay for Transforming growth factor beta 1 (TGFb1) Biomarker Activity (AID 2283036); conditions: primary human bronchial epithelial cells; actives raise or lower the signal
How it was run: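 Primary human bronchial epithelial cells dosed with chemical; TGF-b1 measured by ELISA 24 h after dosing. Bidirectional curve fitting against DMSO negative control; SRB total-protein staining in parallel cultures gauged cytotoxicity.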

[6] = read-out: urokinase plasminogen activator (uPA), PLAU (gene 5328); test: BSK_BE3C_uPA: BioMAP Diversity Plus: BE3C Assay for urokinase plasminogen activator (uPA) Biomarker Activity (AID 2283038); conditions: primary human bronchial epithelial cells; actives raise or lower the signal
How it was run: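 Measured by ELISA: uPA from human primary bronchial epithelial cells 24 h after chemical treatment. Values derive from bidirectional curve fitting with DMSO serving as negative control. Total protein by SRB staining in parallel wells flagged overt cytotoxicity.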

[7] = read-out: Urokinase-type plasminogen activator receptor (uPAR), PLAUR (gene 5329); test: BSK_BE3C_uPAR: BioMAP Diversity Plus: BE3C Assay for Urokinase-type plasminogen activator receptor (uPAR) Biomarker Activity (AID 2283039); conditions: primary human bronchial epithelial cells; actives raise or lower the signal
How it was run: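 Primary human bronchial epithelial cells dosed for 24 h; uPAR quantified by ELISA with bidirectional fitting against DMSO. Overt cytotoxicity assessed in parallel cultures by SRB total-protein staining (0.1% SRB, 560 nm).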

[8] = read-out: Interleukin-6 (IL6), IL6 (gene 3569); test: BSK_CASM3C_IL6: BioMAP Diversity Plus: CASM3C Assay for Interleukin-6 (IL6) Biomarker Activity for (AID 2283040); conditions: primary human coronary artery smooth muscle cells; actives raise or lower the signal
[9] = read-out: Plasminogen activator inhibitor-1 (PAI1), SERPINE1 (gene 5054); test: BSK_BE3C_PAI1: BioMAP Diversity Plus: BE3C Assay for Plasminogen activator inhibitor-1 (PAI1) Biomarker Activity (AID 2283037); conditions: primary human bronchial epithelial cells; actives raise or lower the signal
How it was run: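 Primary human bronchial epithelial cells (BE3C system) exposed 24 h; PAI-1 quantified by ELISA. Parallel sulforhodamine B staining of total protein flags cytotoxicity. Bidirectional fit versus DMSO.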

Measured: AC50

Cc1ccccc1O
inactive: [1] | [2] | [3] | [4] | [5] | [6] | [7] | [8]

c1cc2ccc3cccc4ccc(c1)c2c34
inactive: [1] | [3] | [4] | [5] | [6] | [7] | [8]
active: [2] 15.5 µM

CCCCCCOC(=O)c1ccccc1C(=O)OCCCCCC
inactive: [1] | [2] | [3] | [4] | [5] | [6] | [7] | [8]

O=C(NC(=O)c1c(F)cccc1F)Nc1cc(Cl)c(OC(F)(F)C(F)F)c(Cl)c1
inactive: [1] | [2] | [3] | [4] | [5] | [6] | [7] | [8]

ClC(Cl)=C(c1ccc(Cl)cc1)c1ccc(Cl)cc1
inactive: [1] | [3] | [4] | [5] | [9] | [7] | [8]
active: [2] 28.6 µM | [6] 13.1 µM

Cc1cc(-c2ccc(N)c(C)c2)ccc1N
inactive: [1] | [2] | [3] | [4] | [5] | [6] | [7] | [8]

CC(c1ccc(O)cc1)(c1ccc(O)cc1)c1ccc(O)cc1
inactive: [8]
active: [1] 2.08 µM | [2] 24 µM | [3] 2.57 µM | [4] 2.2 µM | [5] 1.92 µM | [6] 3.25 µM | [7] 2.4 µM

CCSC(=O)N(CC)C1CCCCC1
inactive: [1] | [2] | [3] | [4] | [5] | [6] | [7] | [8]

Oc1ccc(Cl)cc1Cl
inactive: [1] | [2] | [3] | [4] | [5] | [6] | [7] | [8]

O=C(O)C(F)(F)C(F)(F)C(F)(F)C(F)(F)C(F)(F)F
inactive: [1] | [2] | [3] | [4] | [5] | [6] | [7] | [8]

CCOC(=O)C(O)(c1ccc(Cl)cc1)c1ccc(Cl)cc1
inactive: [1] | [4] | [5] | [6] | [7] | [8]
active: [2] 30.7 µM | [3] 31.1 µM

O=S(=O)(O)C(F)(F)C(F)(F)C(F)(F)C(F)(F)C(F)(F)C(F)(F)F
inactive: [1] | [2] | [3] | [4] | [5] | [9] | [6] | [7] | [8]

N#Cc1ccc(N(CC(N)=O)CC(F)(F)F)cc1C(F)(F)F
inactive: [1] | [2] | [3] | [4] | [5] | [6] | [7] | [8]

CCCN(CCC)N=O
inactive: [1] | [2] | [3] | [4] | [5] | [6] | [7] | [8]

CCCCCCCCCc1ccc(O)cc1
active: [1] 13.6 µM | [2] 15.8 µM | [3] 13.1 µM | [4] 18.5 µM | [5] 16.4 µM | [6] 15.1 µM | [7] 15.7 µM | [8] 27.8 µM

ClC1=C(Cl)[C@]2(Cl)[C@@H]3[C@@H]4C[C@@H]([C@H]5O[C@@H]45)[C@@H]3[C@@]1(Cl)C2(Cl)Cl
inactive: [1] | [2] | [3] | [4] | [5] | [6] | [7] | [8]

Cc1cccc([N+](=O)[O-])c1
inactive: [1] | [2] | [3] | [4] | [5] | [6] | [7] | [8]

Clc1ccc(Cl)cc1
inactive: [1] | [2] | [3] | [4] | [5] | [6] | [7] | [8]
